In PubChem BioAssay AID1851 (National Center for Advancing Translational Sciences (NCATS), 2009):
About 5,700 (36%) of roughly 16,000 compounds were called active. Another 24% or so got no clear call; they are omitted. Some of the results follow. Unmarked numbers belong to inactive results. Calls come from the whole dose curve; as a rule, active = well fitted curve in the direction sought with a large enough effect; inconclusive = small, poorly fitted or top-dose-only effect, or effect the other way; inactive = no such curve, though single readings can be large or run the other way.

Molecular target: Cytochrome P450 1A2 (Homo sapiens) (UniProt P05177)
Sequence (P05177 whole entry, looked up): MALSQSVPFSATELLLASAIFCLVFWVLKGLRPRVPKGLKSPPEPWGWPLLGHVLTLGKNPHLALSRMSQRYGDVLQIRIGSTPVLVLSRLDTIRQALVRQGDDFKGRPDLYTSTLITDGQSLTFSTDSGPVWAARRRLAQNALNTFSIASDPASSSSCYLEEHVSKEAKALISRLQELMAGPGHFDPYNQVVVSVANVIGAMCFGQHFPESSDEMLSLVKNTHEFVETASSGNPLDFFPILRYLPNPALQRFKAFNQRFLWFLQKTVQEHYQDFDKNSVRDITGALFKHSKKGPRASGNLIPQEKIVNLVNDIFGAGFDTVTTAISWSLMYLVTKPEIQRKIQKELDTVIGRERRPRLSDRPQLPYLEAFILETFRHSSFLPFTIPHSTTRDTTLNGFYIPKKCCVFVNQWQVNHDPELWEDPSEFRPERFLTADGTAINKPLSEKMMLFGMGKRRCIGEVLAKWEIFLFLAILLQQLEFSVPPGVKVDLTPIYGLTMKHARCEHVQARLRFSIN
Assay: Cytochrome panel assay with activity outcomes
Conditions: recombinant CYP, pro-luciferin dealkylation, luminescence, p450-cyp1a2; series mostly up to 57.1 µM
% is set by controls: 0 for no effect and ±100 for the full control effect.

| SMILES | AC50 | activity, negative = inhibition |
| --- | --- | --- |
| CCOC(=O)Nc1ccc(S(=O)(=O)NCc2ccccc2)cc1 | inactive |  |
| Cc1cc(NC(=O)CN2C(=O)NC(C)(c3ccc(OC(F)F)cc3)C2=O)no1 (stereo not drawn) | inactive |  |
| CNC(=S)NNC(=O)c1sccc1OCc1ccc(C)cc1 | 5.01 µM (active) |  |
| O=C(CCCCn1c(=O)c2ccccc2n(CC(=O)NC2CCCC2)c1=O)NC1CCCC1 | inactive |  |
| O=C(NCCCc1ccccc1)c1cccs1 | 11.2 µM (active) |  |
| C[C@H](NC[C@H](O)CP(=O)(O)Cc1ccccc1)c1ccc(Cl)c(Cl)c1 | inactive |  |
| CC(C)C(=O)NCCCc1ccccc1 | inactive |  |
| CCOc1ccc(/C(O)=C2/C(=O)C(=O)N(CCCn3ccnc3)C2c2cccs2)cc1Cl (stereo not drawn) | 15.8 µM (active) |  |
| c1cncc(-c2ccc3ncnc(NCCN4CCOCC4)c3c2)c1 | 1 µM (active) |  |
| CCn1c(SCc2ccc(C#N)cc2)nnc1-c1ccc(S(=O)(=O)N2CCCCC2)cc1 | inactive |  |
| N#Cc1ccc(CN2CC[C@@]3(CCCN(C(=O)c4cc(C(F)(F)F)cc(C(F)(F)F)c4)C3)C2)cc1 | 25.1 µM (active) |  |
| CSCC[C@H](NC(=O)CC(C)(C)C)c1nc2ccccc2[nH]1 | inactive |  |
| C=C(C)c1cccc(C(C)(C)NC(=O)Nc2cc(C)ccc2OC)c1 | 11.2 µM (active) |  |
| Cc1cc(NC(=O)CSc2n[nH]c(-c3cccs3)n2)no1 | 2.51 µM (active) |  |
| COc1ccc2c(c1OC)C(=O)OC2[C@H]1c2c(cc3c(c2OC)OCO3)CCN1C (stereo partly drawn) | inactive |  |
| Cc1ccc(C(=O)c2c[nH]c(C(=O)NCCCN3CCOCC3)c2)cc1 | inactive |  |
| O=S(=O)(NCc1cc(-c2ccccc2Cl)no1)c1ccccc1 | 7.08 µM (active) |  |
| COc1ccccc1C(=O)N1CCN(c2ccccn2)CC1 | inactive |  |
| Cc1ccccc1C(=O)N1CCN(c2ccc([N+](=O)[O-])c(NCc3ccco3)c2)CC1 | inactive |  |
| Cc1ccc2c(c1)N[C@H](c1ccc(C(=O)O)cc1)c1cccn1-2 | 0.794 µM (active) |  |
| O=C(O)[C@@H]1CCCN1Cc1c[nH]c2ccccc12 |  | -13.1% [at 11.4 µM] |
| CCC(C)(C)n1nnnc1C(C(C)C)N(Cc1ccco1)Cc1cc2cc3c(cc2[nH]c1=O)OCO3 (stereo not drawn) | 14.1 µM (active) |  |
| NCCCNCCCCNCCCN | inactive |  |
| NC(=S)NCCC[C@@H](N)C(=O)O | inactive |  |

| SMILES | AC50 | activity, negative = inhibition |
| --- | --- | --- |
| CC(CC(=O)O)CC(=O)Nc1ccc(S(N)(=O)=O)cc1 (stereo not drawn) | inactive |  |
| Cc1cc2[nH]c(=O)c3ccccc3n2n1 | 1.26 µM (active) |  |
| Cc1ccc(NC(=S)Nc2ccc(Br)cc2)cc1 | 3.55 µM (active) |  |
| Cc1ccc(NC(=O)NNS(=O)(=O)c2ccc(Br)cc2)cc1 | inactive |  |
| CCc1cc2c(=O)n(-c3ccccc3)c(=S)[nH]c2s1 | inactive |  |
| COc1ccc(N2CCN(C(CNC(=O)C3CCCCC3)c3cccnc3)CC2)cc1 (stereo not drawn) | inactive |  |
| CCN1CCc2nc(N)oc2CC1 | inactive |  |
| c1cncc(-c2cncnc2-n2ccnc2)c1 | 20 µM (active) |  |
| O=C1CC(=Nc2ccccc2)NN1c1ccccc1 | 6.31 µM (active) |  |
| CCc1ccccc1NC(=O)CSc1nc(-c2ccccc2)nn1C(=O)c1cccc([N+](=O)[O-])c1 | 3.16 µM (active) |  |
| Nc1nonc1-c1noc(CCCN2C(=O)c3ccccc3C2=O)n1 | 14.1 µM (active) |  |
| O=c1c(-c2ccc(F)cc2)nc2cnc(N3CCOCC3)nc2n1C1CC1 | inactive |  |
| CCCCn1nnnc1SCC(=O)N1CCCC1 | inactive |  |
| CCOC(=O)C(NC(C)=O)C(OC(C)=O)c1cccc(N(CCO)CCO)c1 (stereo not drawn) | inactive |  |
| Cc1nc(-c2cccnc2)sc1C(=O)Nc1ccc(Cl)cc1 | 2.51 µM (active) |  |
| CSC1=C(C#N)C(c2ccccc2Cl)C2=C(N1)c1ccccc1C2=O (stereo not drawn) | 0.708 µM (active) |  |
| N[C@@H](CO)C(=O)NNCc1ccc(O)c(O)c1O | inactive |  |
| CNc1ncnc2ccc(-c3cccc(OC)c3)cc12 | 0.501 µM (active) |  |
| CCN(CC)C(=O)CSc1nc2ccc(NC(=O)CSc3nnc(COc4ccccc4C)n3C)cc2s1 | inactive |  |
| CN(C)CCN1C(=O)C(O)=C(C(=O)c2cc3ccccc3o2)C1c1ccccn1 (stereo not drawn) | inactive |  |
| COc1ccc(C(=O)Nc2cc(Cl)ccc2OC(=O)c2ccc(OC)cc2)cc1 | 10 µM (active) |  |
| Cn1c(=O)c(-c2cccc(C#N)c2)nc2cnc(Oc3ccccc3)nc21 | 1.58 µM (active) |  |
| O[C@]1(c2ccccc2)c2ccccc2NC2=NCCN21 |  | -14.8% [at 11.4 µM] |
| COc1ccc(OC)c(NC(=O)c2c3c(nc4ccccc24)CCC3)c1 | 12.6 µM (active) |  |
